Assay [1] in a line: resazurin metabolic signal in HepG2 cells – cell-based, resazurin fluorescence, 24 h, PK04 Diversity Set, profiling panel (AID 1172). Conditions: HepG2 viability, higher = more signal. For orientation: Alamar Blue is a resazurin reagent that responds to reducing activity.
The nature of assay [2]: budding yeast growth changes without added modifier – OD600, strain BY4716, 24 h, basal condition, primary screen (AID 1173). The conditions noted are these: S. cerevisiae BY4716 growth, OD600, 24 h; higher = more signal, called active from +8 up or from −8 down.
Assay [3] in a line: viability profiling in MM1S myeloma cells – cell-based, resazurin fluorescence, basal, 24 h, PK04 Diversity Set, profiling panel (AID 1174). The conditions noted are these: higher = more signal, called active from +8 up or from −8 down.
Assay [4] has as its target Dihydroorotate dehydrogenase (quinone), mitochondrial (Plasmodium falciparum (isolate 3D7)) (UniProt Q08210). Kind of assay: inhibition of P. falciparum DHODH – biochemical, C-terminal His tag, absorbance 600 nm, primary screen (AID 1175).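 Also: recombinant parasite enzyme with a five histidine tag at its C terminus.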 The conditions noted are these: PfDHODH enzyme, DCIP absorbance 600 nm; higher = more signal, called active from +8 up or from −8 down.

Assay [5] is described as follows: inhibition of PAO1 biofilm formation – strain PAO1, LB-PBS medium, absorbance 600 nm, primary screen (AID 1176). The conditions noted are these: P. aeruginosa PAO1 growth/biofilm, A600, 12 h; higher = more signal.
The nature of assay [6]: growth modulation of vineyard yeast isolate – strain RM11-1a, OD600, basal, 24 h, primary screen (AID 1177).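 Also: cultures grown under basal conditions with no added stressor.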 The conditions noted are these: S. cerevisiae RM11-1a growth, OD600, 24 h; higher = more signal, called active from +8 up or from −8 down.
Assay [7] in a line: growth of efflux-deficient E. coli DRC39 – strain DRC39, OD650, 24 h, E. coli filamentation inducers, primary screen (AID 1178).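 Also: growth measured as culture turbidity by optical density at 650 nm.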 Conditions: E. coli DRC39 acrAB, higher = more signal, called active from +8 up or from −8 down.
Assay [8] can be described thus: growth of efflux-deficient E. coli DRC39 – strain DRC39, OD650, 48 h, E. coli filamentation inducers, primary screen (AID 1179).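 Also: screen aims at cell division blockers that make cells filament.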 Conditions: E. coli DRC39 delta-acrAB growth, higher = more signal, called active from +8 up or from −8 down.
Assay [9] is described as follows: viability profiling in RPMI8226 myeloma cells – cell-based, resazurin fluorescence, basal, 24 h, PK04 Diversity Set, profiling panel (AID 1180).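 Also: RPMI8826 multiple myeloma cell line at 5000 cells per well.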 Conditions: higher = more signal.
Assay [10] concerns the target E3 ubiquitin-protein ligase XIAP (Homo sapiens) (UniProt P98170). Kind of assay: small molecules binding XIAP protein – biophysical, small-molecule microarray, fluorescence 635 nm, primary screen (AID 1181).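 Also: score merges 667 nm emission and signal to noise over triplicate slides.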 The conditions noted are these: higher = more signal.
Assay [11] relates to XIP peptide (Xip251-270) binding. Kind of assay: XIP fragment 251-270 binding compounds – biochemical, small-molecule microarray, fluorescence 635/667 nm, 0.1 µg/mL protein, primary screen (AID 1182). Conditions: fluorescent protein binding, 635 nm, higher = more signal, called active from +8 up or from −8 down.
For the next assay, the system named is XIP peptide (Xip251-270). As to the kind of experiment: compounds binding XIP fragment 251-270 – biochemical, small-molecule microarray, fluorescence 635/667 nm, 0.5 µg/mL protein, primary screen (AID 1183). Conditions: fluorescence 635 nm, higher = more signal.
Assay [12] is described as follows: blood-stage malaria parasite viability loss – strain 3D7, DAPI fluorescence, 100 nL, primary screen (AID 1184).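 Also: parasites grown inside human red blood cells in medium with human serum.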 Conditions: P. falciparum 3D7 growth, 3 d, higher = more signal.
Assay [13] addresses Homeobox protein Hox-A13 (Mus musculus) (UniProt Q62424). Kind of assay: disruptors of Hoxa13 oligonucleotide interaction – biochemical, fluorescence polarization, labeled oligonucleotide, primary screen (AID 1185). Conditions: Hoxa13:DNA binding, 15 min, higher = more signal, called active from +8 up or from −8 down. A general note: Polarisation of emitted light reports the rotation of a fluorescent probe.

A short description of assay [14]: blockers of DNA damage checkpoint Chk1 activation – imaging, HeLa, hydroxyurea, phospho-Chk1 antibody, percent positive cells, primary screen (AID 1186). The conditions noted are these: hydroxyurea-induced phospho-Chk1 immunofluorescence imaging, higher = more signal.
Assay [15] in a line: blockers of DNA damage checkpoint Chk1 activation – imaging, HeLa, hydroxyurea, phospho-Chk1 nuclear intensity, primary screen (AID 1187). Conditions: hydroxyurea-induced phospho-Chk1 immunofluorescence imaging, higher = more signal.

SMILES strings stand for the structures. The source made the active and inactive calls. Unless noted, no rule for the calls is given here.

Dihydroorotate dehydrogenase (quinone), mitochondrial (Plasmodium falciparum (isolate 3D7)), sequence (Q08210 whole entry, looked up): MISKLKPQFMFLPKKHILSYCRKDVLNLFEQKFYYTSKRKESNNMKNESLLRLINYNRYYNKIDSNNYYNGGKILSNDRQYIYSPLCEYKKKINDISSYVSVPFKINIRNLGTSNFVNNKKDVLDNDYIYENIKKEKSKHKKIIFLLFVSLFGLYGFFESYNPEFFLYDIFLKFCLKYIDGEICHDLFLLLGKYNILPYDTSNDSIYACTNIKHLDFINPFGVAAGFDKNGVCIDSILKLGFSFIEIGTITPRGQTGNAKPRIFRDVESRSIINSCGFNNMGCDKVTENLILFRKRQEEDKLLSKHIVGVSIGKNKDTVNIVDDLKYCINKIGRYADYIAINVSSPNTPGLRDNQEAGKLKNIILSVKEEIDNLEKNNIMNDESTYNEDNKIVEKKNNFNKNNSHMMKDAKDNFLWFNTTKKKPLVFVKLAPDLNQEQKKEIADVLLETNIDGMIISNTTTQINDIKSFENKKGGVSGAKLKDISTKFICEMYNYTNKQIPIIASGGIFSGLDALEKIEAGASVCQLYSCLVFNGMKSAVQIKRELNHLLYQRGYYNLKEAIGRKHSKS
E3 ubiquitin-protein ligase XIAP (Homo sapiens), sequence (P98170 whole entry, looked up, the tested form may be a part): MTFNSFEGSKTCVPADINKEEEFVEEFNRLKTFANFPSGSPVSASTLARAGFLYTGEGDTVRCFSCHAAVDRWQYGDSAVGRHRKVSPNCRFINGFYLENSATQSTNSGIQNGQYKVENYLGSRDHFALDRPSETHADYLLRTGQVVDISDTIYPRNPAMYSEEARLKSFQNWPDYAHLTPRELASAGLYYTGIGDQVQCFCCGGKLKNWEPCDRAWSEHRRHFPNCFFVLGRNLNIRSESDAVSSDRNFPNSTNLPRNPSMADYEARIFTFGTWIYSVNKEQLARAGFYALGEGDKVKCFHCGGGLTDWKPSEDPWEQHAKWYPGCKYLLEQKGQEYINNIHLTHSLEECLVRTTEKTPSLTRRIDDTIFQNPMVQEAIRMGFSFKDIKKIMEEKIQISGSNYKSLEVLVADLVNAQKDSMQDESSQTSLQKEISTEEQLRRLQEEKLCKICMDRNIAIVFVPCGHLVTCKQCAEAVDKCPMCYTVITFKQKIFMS
Homeobox protein Hox-A13 (Mus musculus), sequence (Q62424 whole entry, looked up): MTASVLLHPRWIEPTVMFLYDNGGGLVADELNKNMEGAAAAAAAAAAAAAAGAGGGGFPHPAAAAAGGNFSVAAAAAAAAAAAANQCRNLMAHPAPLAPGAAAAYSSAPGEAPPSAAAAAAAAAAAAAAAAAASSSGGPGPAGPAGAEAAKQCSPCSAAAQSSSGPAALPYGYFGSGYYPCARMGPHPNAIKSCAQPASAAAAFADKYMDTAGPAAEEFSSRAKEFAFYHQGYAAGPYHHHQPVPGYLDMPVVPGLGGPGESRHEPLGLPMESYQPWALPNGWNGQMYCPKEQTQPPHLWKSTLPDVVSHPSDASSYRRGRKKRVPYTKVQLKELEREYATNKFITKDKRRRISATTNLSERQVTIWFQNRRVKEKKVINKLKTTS

Turning to `COCCOC(=O)N1C(=O)[C@@]2(c3cc(C#CCC(C(=O)OC)C(=O)OC)ccc31)[C@H](c1ccc(O)cc1)N1[C@H](c3ccccc3)[C@H](c3ccccc3)OC(=O)[C@H]1[C@@H]2C(=O)NC[C@H](O)c1ccccc1`, the z-score in assay [1] is 1.78; in assay [2], -0.149 (inactive); in assay [3], 0.6 (inactive); in assay [5], -0.489 (inactive); in assay [6] it was 0.592 (inactive); in assay [7] it was 0.416 (inactive). In addition, the z-score in assay [8] is -0.228 (inactive); in [9], -2.51; in assay [12], -0.474; in [13] it was -2.44 (inactive); in [14], 0.101 (inactive); in assay [15] it was 0.524 (inactive). In addition, the composite z-score is 0.407 (inactive) in assay [4], -0.187 in assay [10], 0.398 (inactive) in [11] and 0.465 with XIP peptide (Xip251-270).

Take `[N-]=[N+]=Nc1ccccc1C[C@@]1(C(=O)O)N=C(c2ccc(OCCCO)cc2)O[C@@H]1c1ccccc1N=[N+]=[N-]`: the z-score in [1] is 0.628; in [2], -2.04 (inactive); in assay [3], -0.988 (inactive); in assay [5], 0.879 (inactive); in [6] it was -1.23 (inactive); in assay [7] it was -0.258 (inactive). Also, the z-score was -0.69 (inactive) in [8]; -0.955 in assay [9]; -1.74 in assay [12]; -5.17 (inactive) in assay [13]; -0.267 (inactive) in assay [14]; -0.317 (inactive) in assay [15]. The composite z-score is -0.435 (inactive) in assay [4], -0.0374 in [10], 0.0588 (inactive) in assay [11] and 0.736 in the assay with XIP peptide (Xip251-270).

Turning to `COC(=O)C1=CC(CCCO)=CC(C)N(Cc2cccc(OC(F)(F)F)c2)C=C1C(=O)OC` (stereo not given), the z-score in assay [1] is 0.0252; in assay [2], -1.78 (inactive); in [3], -0.0934 (inactive); in [5] it was 0.227 (inactive); in [6] it was 0.0728 (inactive); in assay [7] it was 1.38 (inactive). For the same compound, the z-score in [8] is 1.21 (inactive); in assay [9] it was -0.123; in assay [12] it was -1.12; in assay [13], -7.74 (inactive); in assay [14], -0.249 (inactive); in assay [15] it was -0.655 (inactive). Also, the composite z-score is -2.73 (inactive) in [4], 0.365 in assay [10], 0.0257 (inactive) in assay [11] and 0.526 in the assay on XIP peptide (Xip251-270).

`[N-]=[N+]=NCc1ccccc1[C@H]1OC(c2ccc(OCCCO)cc2)=N[C@@]1(CCS(=O)(=O)c1ccccc1)C(=O)NCc1ccccc1`: the z-score in assay [1] was 1.18; in [2] it was 0.879 (inactive); in assay [3], -0.0789 (inactive); in [5] it was -0.4 (inactive); in [6], 2.19 (inactive); in assay [7], 1.01 (inactive). Besides, the z-score in assay [8] is 0.536 (inactive); in assay [9] it was 0.032; in assay [12], -2.28; in [13], -0.495 (inactive); in assay [14], -0.189 (inactive); in [15] it was 0.283 (inactive). In addition, the composite z-score in assay [4] is 0.786 (inactive); in assay [10], 0.129; in assay [11] it was -0.165 (inactive); in the assay on XIP peptide (Xip251-270) it was 0.68.

`Cc1nc2cc(Br)ccc2c(=O)n1Cc1cccc(O)c1`: the z-score in [1] was 0.674; in [2], -0.496 (inactive); in assay [3], -1.23 (inactive); in assay [5], 1.38 (inactive); in assay [6] it was 0.0164 (inactive); in [7] it was 0.381 (inactive). Also, the z-score was 0.776 (inactive) in assay [8]; -0.505 in assay [9]; -0.563 in [12]; 0.464 (inactive) in assay [13]; 0.18 (inactive) in [14]; 0.257 (inactive) in assay [15]. In addition, the composite z-score in assay [4] is 0.0596 (inactive); in assay [10], 0.0674; in assay [11] it was 0.651 (inactive); with XIP peptide (Xip251-270), 0.529.

`COCCOC(=O)N1C(=O)[C@@]2(c3cc(C#CCNC(N)=O)ccc31)[C@H](c1ccc(O)cc1)N1[C@H](c3ccccc3)[C@H](c3ccccc3)OC(=O)[C@H]1[C@@H]2C(=O)N1CCN(c2ncccn2)CC1`: the z-score in assay [1] is 0.392; in [2] it was 2.72 (inactive); in assay [3], -0.441 (inactive); in assay [5] it was 2.81 (inactive); in assay [6], 3.03 (inactive); in assay [7], -0.123 (inactive). The z-score was 0.0896 (inactive) in assay [8]; -0.0784 in [9]; -1.71 in assay [12]; 0.0468 (inactive) in assay [13]; -0.11 (inactive) in assay [14]; -0.184 (inactive) in assay [15]. The composite z-score was -0.265 (inactive) in assay [4], -0.205 in assay [10], 0.237 (inactive) in assay [11] and 0.796 in the assay with XIP peptide (Xip251-270).

For the compound `CC(C)CNC(=O)[C@@H]1c2ccccc2C(=O)N(C2CCCCC2)[C@H]1c1ccc(CO)cc1`, the z-score in assay [1] was 1.12; in assay [2] it was -0.664 (inactive); in assay [3], 1.5 (inactive); in assay [5], 0.292 (inactive); in [6], -1.22 (inactive); in assay [7] it was 1.49 (inactive). Besides, the z-score in [8] is 1.59 (inactive); in assay [9] it was 1.34; in [12] it was -0.68; in assay [13], -2.05 (inactive); in [14], -0.411 (inactive); in assay [15], -0.339 (inactive). Also, the composite z-score is 0.246 (inactive) in assay [4], -0.234 in [10], 0.737 (inactive) in assay [11] and 0.652 in the assay on XIP peptide (Xip251-270).

For the compound `COCCOC(=O)N1C(=O)[C@@]2(c3cc(C#CC4=CCCCC4)ccc31)[C@H](c1ccc(O)cc1)N1[C@H](c3ccccc3)[C@H](c3ccccc3)OC(=O)[C@H]1[C@@H]2C(=O)NC[C@H](O)c1ccccc1`, the z-score in assay [1] is -1.35; in [2] it was 0.237 (inactive); in assay [3] it was -2.48 (inactive); in [5] it was 1.29 (inactive); in [6], 1.94 (inactive); in [7] it was -0.396 (inactive). In addition, the z-score in [8] was 0.478 (inactive); in assay [9], -2.55; in [12], -1.69; in assay [13], 1.07 (inactive); in assay [14] it was -0.0889 (inactive); in assay [15], 0.129 (inactive). Besides, the composite z-score was -0.495 (inactive) in [4], 0.0471 in assay [10], 0.816 (inactive) in assay [11] and 0.75 in the assay on XIP peptide (Xip251-270).

Regarding `C=C(COC)/C(=C/C[C@@H](OC(=O)c1ccncc1)c1ccccc1OCCO)c1cc(C(=O)OC)ccc1OC`, the z-score in assay [1] is 0.106; in [2], -1.35 (inactive); in [3], -1.03 (inactive); in assay [5], 0.825 (inactive); in assay [6], 0.0248 (inactive); in assay [7] it was 0.404 (inactive). The z-score in assay [8] is 0.32 (inactive); in assay [9] it was -1.35; in [12], -2.97; in [13], -4.02 (inactive); in assay [14], 0.386 (inactive); in [15], 0.77 (inactive). The composite z-score in assay [4] is -4 (inactive); in assay [10] it was -0.211; in [11], -0.115 (inactive); with XIP peptide (Xip251-270), -0.728.

As to `COCCOC(=O)N1C(=O)[C@@]2(c3cc(C#CCC(C(=O)OC)C(=O)OC)ccc31)[C@H](c1ccc(OCCO)cc1)N1[C@H](c3ccccc3)[C@H](c3ccccc3)OC(=O)[C@H]1[C@@H]2C(=O)Nc1nc2ccccc2s1`, the z-score was 1.13 in assay [1]; 1.05 (inactive) in assay [2]; 0.814 (inactive) in assay [3]; 3.58 (inactive) in [5]; 3.24 (inactive) in assay [6]; 1.18 (inactive) in assay [7]. The z-score was 0.901 (inactive) in [8]; -1.15 in assay [9]; -0.512 in assay [12]; 2.1 (inactive) in assay [13]; -0.365 (inactive) in assay [14]; -0.632 (inactive) in [15]. Moreover, the composite z-score is -1.53 (inactive) in assay [4], 0.0506 in [10], 0.0047 (inactive) in [11] and 0.59 in the assay on XIP peptide (Xip251-270).

The values are drawn from PubChem BioAssay.
